Screens deposited in PubChem BioAssay by National Center for Advancing Translational Sciences (NCATS).
TSHR agonist – qHTS Assay for Agonists of the Thyroid Stimulating Hormone Receptor; HEK293-CNG-TSHR cells (CNG channel as cAMP sensor), membrane potential dye, cAMP; Potency, µM (highest dose often 57.1 µM), usual class: activators; AID 926, 2007; actives 0.48% (n = 73,000); active means well fitted activation curve with a large enough effect in the main read-out, with a control signal flat, not every such curve was filed as active; inconclusive means small, poorly fitted or top-dose-only effect, or a change in a side signal; inactive means no such curve, though single readings can be large or run the other way; reference of the percent scale not stated here;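 further: the control signal comes from parental cells without the receptor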
Target sequence (P16473 whole entry, looked up): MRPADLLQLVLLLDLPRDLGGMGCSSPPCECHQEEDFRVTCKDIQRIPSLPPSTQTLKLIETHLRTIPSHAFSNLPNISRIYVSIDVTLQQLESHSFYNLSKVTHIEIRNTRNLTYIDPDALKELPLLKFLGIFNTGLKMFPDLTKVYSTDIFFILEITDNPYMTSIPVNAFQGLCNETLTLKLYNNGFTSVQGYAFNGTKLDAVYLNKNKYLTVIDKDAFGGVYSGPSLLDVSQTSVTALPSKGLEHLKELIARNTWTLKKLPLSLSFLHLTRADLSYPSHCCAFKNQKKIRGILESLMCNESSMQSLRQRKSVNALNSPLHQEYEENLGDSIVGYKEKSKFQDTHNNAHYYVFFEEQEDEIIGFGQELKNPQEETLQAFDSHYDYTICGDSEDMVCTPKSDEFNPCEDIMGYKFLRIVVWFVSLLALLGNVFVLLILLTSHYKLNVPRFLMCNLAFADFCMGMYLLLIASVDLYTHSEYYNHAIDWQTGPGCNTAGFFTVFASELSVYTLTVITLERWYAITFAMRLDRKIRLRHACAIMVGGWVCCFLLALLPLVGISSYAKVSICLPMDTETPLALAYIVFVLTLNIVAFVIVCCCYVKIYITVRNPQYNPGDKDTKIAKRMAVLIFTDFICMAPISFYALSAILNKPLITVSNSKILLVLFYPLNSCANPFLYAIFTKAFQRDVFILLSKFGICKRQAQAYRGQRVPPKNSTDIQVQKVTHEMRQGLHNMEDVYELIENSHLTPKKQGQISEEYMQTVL
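HEK 293 cells stably expressing TSHR and a cAMP-gated CNG channel; parental CNG-only cells as counterscreen. Cells preloaded 60 min with membrane potential dye plus 100 uM RO 20-1724, then compound 30 min; fluorescence read at 590 nm.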
HEK293 cAMP cs – qHTS Assay for Agonists of the Thyroid Stimulating Hormone Receptor: Activators of Intracellular cAMP Concentrations in Parental HEK 293; parental HEK293 CNG cAMP sensor, membrane potential fluorescence; Potency, µM (top dose mostly 57.1 µM), hits mostly activators; actives 2.5% (n = 73,000); AID 938, 2007; further: nearly all actives have a fitted effect of over 55% in size
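Parental HEK 293 cells stably expressing a modified CNG channel (no TSHR) report cAMP rise as membrane depolarization. Membrane potential dye with 100 uM RO 20-1724 was loaded for 60 min at room temperature, then compound added for 30 min; fluorescence read at 590 nm.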
Pol III holo inh – qHTS Assay for Inhibitors of DNA Polymerase III Holoenzyme System; Potency, µM (top dose mostly 57.1 µM); actives 0.25% (n = 71,000); reconstituted DNA polymerase III holoenzyme replication, biochemical
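Reconstituted *E. coli* holoenzyme (0.35 nM Pol III, 1 nM beta, 154 nM SSB, 2 nM primase) was preincubated with compound for 15 min at RT. Synthesis on 1.4 nM ssM13Gori ran 35 min, then was stopped with PicoGreen/EDTA and read as dsDNA fluorescence.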
Hsp90 Hop PPI – qHTS Assay for Disrupters of an Hsp90 Co-Chaperone Interaction | AlphaScreen TPR2A-His6 binding biotin-Hsp90 C-terminal peptide | actives 0.44% (n = 71,000) | AID 595, 2007 | Potency, µM (doses to about 57 µM) | Hsp90 C-terminal peptide / TPR2A (Hop) interaction, human; active means well fitted curve in either direction with a large enough effect; inconclusive means small, poorly fitted or top-dose-only effect, or another doubt
Tau filament bind – qHTS Assay for Tau Filament Binding; actives 2% (n = 71,000); Microtubule-associated protein tau (Homo sapiens), P10636; AID 596, 2007; recombinant tau filaments, thioflavin S fluorescence, 15 h; filaments grown with octadecylsulfate alongside compound; Potency, µM (doses to about 57.1 µM);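 further: actives lower thioflavin S fluorescence by blocking filaments or displacing dye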
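ThS-based fibril read: tau 1 uM final, inducer ODS 30 uM final, 37 C for 15 h, ex 450/em 510 nm.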
HEK293 cAMP cnt – Confirmation Concentration-Response Assay for Agonists of the Thyroid Stimulating Hormone Receptor: Activators of Intracellular cAMP Concentrations in Parental HEK 293; shares compounds with TSHR agonist; parental HEK293 CNG biosensor, cAMP membrane potential fluorescence; activity change, negative = inhibition, % at 32.9 µM; 150 tested, under 10 active; AID 953, 2007
Numbers stand for hits; 0 = inactive; ? = inconclusive; - = no result given; [ ] = remark or other dose. The list is not random: actives were taken first. Their share in the collection is about 5.1%. Unless noted, the call rests on the fitted dose curve; in most records, active means well fitted curve in the direction sought with a large enough effect; inconclusive means small, poorly fitted or top-dose-only effect, or another doubt; inactive means no such curve, though single readings can be large; an effect the other way counts as inactive or inconclusive.

SMILES	TSHR agonist	HEK293 cAMP cs	Pol III holo inh	Hsp90 Hop PPI	Tau filament bind	HEK293 cAMP cnt
Cc1nc2ccccc2n1-c1ccccc1	0	0	0	0	0	-
Oc1ccccc1-c1cc(C(F)(F)C(F)F)nc(-c2ccccc2)n1	?	?	0	0	0	0
COC(=O)C1=C(C)OC(N)=C(C#N)C1C1CCCCC1 (stereo not drawn)	12.6µM	0	0	0	0	0
Cc1c(N=CC=Nc2c(C)n(C)n(-c3ccccc3)c2=O)c(=O)n(-c2ccccc2)n1C	0[11.4 µM]	0[11.4 µM]	0[11.4 µM]	0[11 µM]	0[11.4 µM]	-
COCCn1nnnc1CN(Cc1cccnc1)Cc1cc2cc(OC)ccc2[nH]c1=O	0	0	0	0	0	-
NC(=O)c1nsc(C(=O)N(CC(=O)NCc2ccc3c(c2)OCO3)C2CCCCC2)c1N	2µM	0	0	0	0	0
COc1ccccc1NS(=O)(=O)c1cc(Cl)ccc1OC	-	0	0	0	0	-
CCOc1ccc(N(C(C)C(=O)Nc2ccc(OC)cc2)S(C)(=O)=O)cc1 (stereo not drawn)	0[11.4 µM]	0[11.4 µM]	0[11.4 µM]	0[11 µM]	0[11.4 µM]	0
Cc1ccc(S(=O)(=O)N2CCC(C(=O)NCCCN3CCCCCC3)CC2)cc1	3.98µM	0	0	0	0	0
Nc1cc(C(=O)O)[nH]c(=O)n1	?	?	0[11.4 µM]	0[11 µM]	0[11.4 µM]	-
Cc1ccc2c(c1)C(N1CCN(C)CC1)=Nc1cccnc1N2	0	0	0	0	0	-
O=C(NCCN1CCCCC1)c1ccc(-n2c(=O)c(=O)[nH]c3ccccc32)cc1	0	0	-	-	-	-
CCOc1ccc(NC(=O)C(C)SC(N)=O)cc1 (stereo not drawn)	0	0	0	0	0	0
Cc1ncc(CSC(=N)N)n1Cc1ccccc1	0[11.4 µM]	0[11.4 µM]	0[11.4 µM]	0[11 µM]	0[11.4 µM]	-
Clc1ccc(CSc2ncnc3c2ncn3[C@@H]2CCCCO2)cc1	?	?	0[11.4 µM]	0[11 µM]	0[11.4 µM]	-
Cc1ccc(O)c(-c2cc(C(F)(F)C(F)F)[nH]n2)c1	0	0	0	0	0	-
COCC(=O)N1CCC2(CC1)CN(C(=O)Nc1cccc(C#N)c1)C2	0	0	0	0	0	-
CN(C)c1ccc(N=Cc2nc(-c3ccccc3)oc2O)cc1	?	0	0	0	0	-
COc1ccc(-c2cc(C(F)(F)F)nc(SCCC(=O)N3CCOCC3)n2)cc1	20µM	0	0	0	0	0
CCc1nnc(NC(=O)Nc2ccccc2OC)s1	0	0	0	0	0	-
COc1cc(OC)cc(C(=O)N2c3ccc(F)cc3CCC2C)c1 (stereo not drawn)	12.6µM	0	0	0	0	0
CC1(C)CC(=O)C2=C(C1)OC(N)=C(C#N)C2CCc1ccccc1 (stereo not drawn)	20µM	0	0	0	0	0
Cc1nn(C)c(C)c1S(=O)(=O)N(CC(=O)Nc1ccccn1)c1ccc(C(C)C)cc1	10µM	0	0	0	0	0
COC(=O)C1=C(C)OC(N)=C(C#N)C1c1c(C)nn(-c2ccccc2)c1Cl (stereo not drawn)	6.31µM	0	0	0	0	0
Cc1cc(=O)[nH]c(SCCOc2ccc3c(c2)CCC3)n1	-	0	0	0	0	0
SMILES	TSHR agonist	HEK293 cAMP cs	Pol III holo inh	Hsp90 Hop PPI	Tau filament bind	HEK293 cAMP cnt
C[C@]1(OC(=O)/C=C\c2ccccc2)C[C@@H](O)[C@@]2(O)C=CO[C@@H](O[C@H]3O[C@@H](CO)[C@@H](O)[C@@H](O)[C@@H]3O)[C@H]21	-	0	0	0	0	-
CN(C)CCNCCN	0[11.4 µM]	0[11.4 µM]	0[11.4 µM]	0[11 µM]	0[11.4 µM]	-
Cc1cccc(OCC(=O)OCC(=O)c2c(N)n(C)c(=O)n(C)c2=O)c1	12.6µM	0	0	0	0	0
O=C1C=C(NCc2ccccc2)C2(CCCCC2)O1	-	0[11.4 µM]	0[11.4 µM]	0[11 µM]	0[11.4 µM]	0
CN1CCN(c2cc(-c3ccccc3Cl)ncn2)CC1	0	0	0	0	0	-
O=C(CSc1nc2scc(-c3ccco3)c2c(=O)n1-c1ccccc1)N1CCOCC1	15.8µM	0	0	0	0	0
COc1ccc(CCNC(=O)c2c(O)c3c([nH]c2=O)CCCC3)cc1OC	0	0	0	0	0	-
CCOC(=O)CCN1CCN(C(=O)c2ccc(-n3c(=O)c(=O)[nH]c4ccccc43)cc2)CC1	0	0	-	-	-	-
Nc1cc(CN2C(=O)c3ccccc3C2=O)cc(Cl)c1O	0	0	0	0	0	0
CCN(CC)S(=O)(=O)c1cc(Br)c(C)cc1OC	?	?	0	0	0	-
CC(C)(CO[C@H]1C[C@H]2CC[C@@]1(C)C2(C)C)[N+](=O)[O-]	0[11.4 µM]	0[11.4 µM]	0[11.4 µM]	0[11 µM]	0[11.4 µM]	-
Cc1ccc(S(=O)(=O)NC(=O)Nn2c(C)nnc2C)cc1	0	0	0	0	0	0
Cc1noc(/C=C/c2ccco2)c1S(=O)(=O)N1CCC(C(=O)NCc2ccco2)CC1	31.6µM	0	0	0	0	0
COc1ccc(S(=O)(=O)N(C)CC(=O)N2CCCCCC2)cc1OC	0	0	0	0	0	0
COc1ccc(Cl)cc1NC(=O)CN(C)C(C)C(=O)NCC1CCCCC1 (stereo not drawn)	?	?	0	0	0	-
CC(=O)Nc1ccc(S(=O)(=O)N(C)c2ccccc2)cc1	0.794µM	0	0	0	0	0
Cc1ccc(C)n1-n1cnc2sc(-c3ccccc3)cc2c1=O	-	0	0	0	0	-
O=C(NCc1ccco1)c1cc(-c2ccccc2)c(N2CCOCC2)s1	0	0	0	0	0	0
CC1=CCC2C(=O)N(c3ccc(Br)cc3C)C(=O)C2C1 (stereo not drawn)	25.1µM	0	0	0	0	0
Cc1cc(Cl)c(S(=O)(=O)Nc2ccc3c(c2)OCO3)cc1OCC(N)=O	12.6µM	0	0	0	0	0
Cc1noc(C)c1-c1nccc(NCc2cccs2)n1	-	0	0	0	0	-
CN1C(=O)N(C)C2(c3ccccc3)Nn3c(s/c(=C/c4ccco4)c3=O)=NC12c1ccccc1 (stereo not drawn)	1.58µM	0	0	0	0	0
CCOC(=O)C1C(=O)Nc2nc(C)nn2C1c1ccccc1 (stereo not drawn)	3.98µM	0	0	0	0	0
CCOC(=O)CCN1C(=O)[C@H]2[C@@H]3[C@H](O)[C@H](O)CC(=O)[C@H]3CC[C@H]2C1=O	0[11.4 µM]	0[11.4 µM]	-	-	-	-
O=c1c(-c2ccc(Cl)cc2)nc2cnc(N3CCOCC3)nc2n1-c1ccccc1	0	0	0	0	0	-
